PubChem BioAssay (Tox21)
Results filed as inconclusive are left out. The source made the active and inactive calls. Calls follow the shape of the dose curve; as a rule, active = well fitted cell-killing curve with a large enough effect in the repeat runs; inconclusive = weak or mixed curves, or effect the other way; inactive = no such curve, though single readings can be large or run the other way.

Assay: qHTS assay to identify small molecule antagonists of the glucocorticoid receptor (GR) signaling pathway - cell viability counter screen (AID 720693); also: nearly all actives have a fitted effect of over 55% in size
Conditions: GR-bla HeLa viability, CellTiter-Glo luminescence, 18 h, with 5 nM dexamethasone present; series mostly up to 58.5 µM
Excerpt: National Center for Advancing Translational Sciences [NCATS]
NIH Chemical Genomics Center [NCGC]
U.S. Environmental Protection Agency [EPA]
National Institutes of Environmental Health Sciences [NIEHS]
National Toxicology Program [NTP]
U.S. Food and Drug Administration [FDA]
The Glucocorticoid receptor (GR) is one of the members of the nuclear receptor family of ligand-dependent transcription factors. GR plays a critical role in carbohydrate, protein and lipid metabolisms and programmed cell death. CellSensor GR-bla HeLa cell line (Invitrogen) contains a beta-lactamase reporter gene under the control of the glucocorticoid response element stably integrated into HeLa cells, a cervical cancer cell line that expresses glucocorticoid receptor. The activation of the reporter gene under culture conditions can be detected by fluorescence intensity. This cell line has been used to screen the Tox21 10K compound library and to identify the compounds that inhibit the GR signaling. The cytotoxicity of the Tox21 compound library against the GR-bla HeLa cell line was tested in parallel by measuring the cell viability using CellTiter-Glo assay in the same wells.
Tox21 Assay Protocol Summary:
The GR-bla HeLa cells were dispensed at 1500 cells/5 ul/well in 1536-well black wall/clear bottom plates using a Multidrop Combi (ThermoFisher Scientific, Waltham, MA) dispenser. After the assay plates were incubated at a 37 C/5% CO2 incubator for 4 hours, 23 nL of compounds dissolved in DMSO, positive controls or DMSO only was transferred to the assay plate by a pintool station (Kalypsys, San Diego, CA), followed by addition of 1 uL of dexamethasone (5 nM, final concentration in the well). The plates were incubated at 37 C for 18 hours. After 1 uL of LiveBLAzerTM B/G FRET substrate was added using a Flying Reagent Dispenser (Aurora Discovery, San Diego, CA), the plates were incubated at room temperature (RT) for 2 hours, and fluorescence intensity was measured by an Envision plate reader (PerkinElmer, Shelton, CT). After measurement of bla assay, 3 ul CellTiter-Glo (Promega, Madison, WI) was added to measure the cytotoxicity and the plates were then incubated at RT for 30 min. The luminescence was measured using a ViewLux (Perkin Elmer) plate reader.

| SMILES | outcome |
| --- | --- |
| CCCCOC(=O)COc1ccc(Cl)cc1Cl | inactive |
| Cc1cccnc1 | inactive |
| CCCSc1ccc2nc(NC(=O)OC)[nH]c2c1 | inactive |
| O=C(O)c1ccc2c(c1)C(=O)OC2=O | inactive |
| COS(C)(=O)=O | inactive |
| CCCCC(CC)CO (stereo not given) | inactive |
| CCCCC(CC)COC(=O)C(C#N)=C(c1ccccc1)c1ccccc1 (stereo not given) | inactive |
| Cc1ccc(N(C)C)cc1 | inactive |
| O=P(OC(CCl)CCl)(OC(CCl)CCl)OC(CCl)CCl | inactive |
| CCCCCCCCCCCCS | inactive |
| Nc1ccccc1[N+](=O)[O-] | inactive |
| CC1=CC(=O)NS(=O)(=O)O1 | inactive |
| O=C(O)CC(C(=O)O)C(CC(=O)O)C(=O)O (stereo not given) | inactive |
| CN(C)CCC(c1ccc(Cl)cc1)c1ccccn1 (stereo not given) | inactive |
| OCc1cccnc1 | inactive |
| FC(F)(F)c1ccc(Cl)c(Cl)c1 | inactive |
| COc1ccc(NC(C)=O)cc1N | inactive |
| CC(O)COCC(C)O (stereo not given) | inactive |
| C=C(C)C(=O)OCCOCCOCCOC(=O)C(=C)C | inactive |
| Cc1cnc(C(=O)NCCc2ccc(S(=O)(=O)NC(=O)NC3CCCCC3)cc2)cn1 | inactive |

| SMILES | outcome |
| --- | --- |
| O=C(OCCOCCOC(=O)c1ccccc1)c1ccccc1 | inactive |
| C[Si](O[Si](C)(C)C)O[Si](C)(C)C | inactive |
| CCc1ccc(CCOc2ccc(CC3SC(=O)NC3=O)cc2)nc1 (stereo not given) | inactive |
| O=C(O)c1cc(O)c(O)c(O)c1 | inactive |
| Oc1cccc2ccccc12 | inactive |
| O=S(=O)(O)c1ccc2ccccc2c1 | inactive |
| Cc1ccc(S(N)(=O)=O)cc1 | inactive |
| CCCCCOC(C)=O | inactive |
| CC1=CCC2CC1C2(C)C (stereo not given) | inactive |
| Cc1cccc(O)c1 | inactive |
| CN(C)CCOCCN(C)C | inactive |
| C/C=C1/CC2C=CC1C2 (stereo not given) | inactive |
| CC1CCC(C(C)C)C(O)C1 (stereo not given) | inactive |
| CCCCCCCCCC | inactive |
| CCN(CC)c1ccc(C(=O)c2ccccc2C(=O)O)c(O)c1 | inactive |
| O=S1(=O)CC=CC1 | inactive |
| O=C(O)c1cc(=O)c2c(OCC(O)COc3cccc4oc(C(=O)O)cc(=O)c34)cccc2o1 | inactive |
| CC(=O)OCC(=O)[C@@]12N=C(C)O[C@@H]1C[C@H]1[C@@H]3CCC4=CC(=O)C=C[C@]4(C)[C@H]3[C@@H](O)C[C@@]12C | inactive |
| NNc1nncc2ccccc12 | inactive |
| CCCCCCCCCCCCOCCO | inactive |
